# Results: PubChem BioAssay (EPA / NIEHS)
# Calls of active or inactive are those of the source. Rule for the calls: active = hit-call score of the fitted dose curve at least 0.9, where 1 is the maximum; inactive = score below 0.9.
# Read-out: Pro-epidermal growth factor (Homo sapiens) (UniProt P01133)
# Test: LTEA_HepaRG_EGF: Life Technologies and Expression Analysis (LTEA) Assay for Epidermal growth factor (EGF) using HepaRG (AID 2283489)
# Settings: mRNA level, 48 h; actives raise or lower the signal
# Procedure: LTEA_HepaRG is a cell based, multiplexed-readout assay that uses HepaRG, a human liver cell line, with measurements taken at 48 hours after chemical dosing on a 96-well plate.LTEA_HepaRG_EGF is one of 102 assay component(s) measured in the LTEA HepaRG cell culture assay. It is a marker of Cell proliferation, survival, death.Data from the assay component LTEA_HepaRG_EGF was analyzed into 1 endpoint. This assay endpoint, LTEA_HepaRG_EGF, was analyzed with bidirectional fitting relative to DMSO as the negative control and baseline of activity. Using a type of inducible reporter, measures of mRNA induction for gain or loss-of-signal activity can be used to understand regulation of transcription factor activity. To generalize the intended target to other relatable targets, this assay endpoint is annotated to the growth factor intended target family, where the subfamily is EGF-like domain.
# A total of 1060 chemcials from the ToxCast library were tested in eight-point concentration-response experiments. Cell culture and cytotoxicity assays were conducted at Thermo Fisher Scientific's Custom Services facility (Madison, WI). A single lot of human HepaRG cells (Thermo Fisher Scientific, Frederick, MD) was used for the cell culture experiments. 96-well format collagen type I coated plates of human HepaRG cells were prepared using established methods. Briefly, cryopreserved HepaRG cells were thawed, plated at a density of approximately 100,000 cells/well in HepaRG Thaw, Plate, and General Purpose media (HPRG770, Thermo Fisher Scientific), and incubated for 48 hours. 0.5% DMSO was selected as vehicle control to balance the requisite need of DMSO in HepaRG cultures to maintain differentiation (for example, baseline metabolism, proportions of hepatocytes vs. cholangiocytes), while enabling further hepatic receptor pathway activation (for example, PXR and CAR) in response to chemical exposure. 48 hours after plating, the culture medium was replaced with HepaRG Serum-Free Incudtion Media. Cells were exposed to each test chemical in duplicate and maintained in CO2 incubators for another 48 hours. Chemical plates were thawed to room temperature and 200x concentrations of treatment groups were prepared. 8-point conentration-reponse curves were made with the highest exposure at 100 uM, followed by half-log dilutions, all in 0.5% DMSO. Each test plate contained variouse controls, induction positive controls (1mM phenobarbital), cytotoxicity positive controls ([…] aflatoxin B1), vehicle controls (0.5% DMSO), and total lysis controls (0.5% DMSO). Cell morphology images were taken using an Essen IncuCyte FLR automated microscope, with six 96-well plates imaged in about 24 minutes. Images were captured and exported and JPEG files. Spent culture media was transfered to black-well plates for the LDH assay, and remaining media was sorted at -80 C for later use. Cells were treated with RLT buffer and frozen until shipped for gene expression analysis. Total RNA was isolated from the cell suspension in 75 uL of Buffer RLT (Qiagen, Germantown, MD 20874) by Quintiles/Expression Analysis (Durham, NC) using a custom isolation procedure. Total RNA from each plate well was transferred to a preamplification plate. Fluidigm's 96.96 Dynamic ArrayTM (Fluidigm, Amsterdam, the Netherlands) technology was used for gene expression analyses by quantitative reverse transcription polymerase chain reaction (qRT-PCR, performed by Quintiles/Expression Analysis, Durham, NC)89. Standard TaqManTM Assays (Applied Biosystems/ThermoFisher Scientific, Foster City, CA) were used to assess the expression of 93 genes selected based on their selectivity and sensitivity to important hepatic receptors known to be modulated by environmental chemicals; importance in human hepatocyte functionality; and hepatotoxicity. […]
Structure (SMILES),outcome,AC50
FC(F)C(F)(F)OCC(Cn1cncn1)c1ccc(Cl)cc1Cl (stereo not given),inactive,–
CCC(=NOC/C=C/Cl)C1=C(O)CC(C2CCOCC2)CC1=O (stereo not given),inactive,–
CCOP(=S)(Oc1cnc(C(C)(C)C)nc1)OC(C)C (stereo not given),inactive,–
CN(C)NC(=O)CCC(=O)O,inactive,–
CC1(C(=O)Nc2ccc(O)c(Cl)c2Cl)CCCCC1,inactive,–
COc1cccc(C(=O)NN(C(=O)c2cc(C)cc(C)c2)C(C)(C)C)c1C,inactive,–
CON=C(C(=O)OC)c1ccccc1CON=C(C)c1cccc(C(F)(F)F)c1,inactive,–
CCCSP(=O)(OCC)SCCC,inactive,–
CCOC(=O)COc1cc(-c2nn(C)c(OC(F)F)c2Cl)c(F)cc1Cl,inactive,–
CNC(=O)ON=C(SC)C(=O)N(C)C,inactive,–
CCOP(=S)(OCC)Oc1cc(C)nc(C(C)C)n1,inactive,–
Nc1nc(N)nc(NC2CC2)n1,inactive,–
CCOC(=O)CC(SP(=O)(OC)OC)C(=O)OCC (stereo not given),inactive,–
CCc1cnc(C2=NC(C)(C(C)C)C(=O)N2)c(C(=O)O)c1 (stereo not given),inactive,–
Cc1nn(-c2cc(NS(C)(=O)=O)c(Cl)cc2Cl)c(=O)n1C(F)F,inactive,–
CSc1nnc(C(C)(C)C)c(=O)n1N,inactive,–
Cc1cc(C2CC2)nc(Nc2ccccc2)n1,inactive,–
CC(C)=CC1C(C(=O)OCN2C(=O)C3=C(CCCC3)C2=O)C1(C)C (stereo not given),inactive,–
CCCOCC(=Nc1ccc(Cl)cc1C(F)(F)F)n1ccnc1,inactive,–
CCCOc1nn(C(=O)NS(=O)(=O)c2ccccc2C(=O)OC)c(=O)n1C,inactive,–

Structure (SMILES),outcome,AC50
CCCCOC(=O)c1ccccc1C(=O)O,inactive,–
COP(=O)(OC)OC(Br)C(Cl)(Cl)Br (stereo not given),inactive,–
CCNc1nc(Cl)nc(NC(C)(C)C#N)n1,inactive,–
Nc1c(Cl)cc([N+](=O)[O-])cc1Cl,inactive,–
CCC(=O)Nc1ccc(Cl)c(Cl)c1,inactive,–
C#CCC1=C(C)C(OC(=O)C2C(C=C(C)C)C2(C)C)CC1=O (stereo not given),–,11.1 µM (active)
O=c1ccc(=O)[nH][nH]1,inactive,–
CCC(CC)Nc1c([N+](=O)[O-])cc(C)c(C)c1[N+](=O)[O-],–,50 µM (active)
CNc1cnn(-c2cccc(C(F)(F)F)c2)c(=O)c1Cl,–,29.8 µM (active)
CNC(=O)Oc1cccc2c1OC(C)(C)O2,inactive,–
CC(COc1ccc(Oc2ccccc2)cc1)Oc1ccccn1 (stereo not given),–,31.5 µM (active)
COc1cc(OC)nc(Sc2cccc(Cl)c2C(=O)O)n1,inactive,–
CC(C1CC1)C(O)(Cn1cncn1)c1ccc(Cl)cc1 (stereo not given),inactive,–
COP(=O)(NC(C)=O)SC (stereo not given),inactive,–
CCCCSP(=O)(SCCCC)SCCCC,inactive,–
CCOP(=S)(OCC)OC(Cl)C(Cl)(Cl)Cl (stereo not given),inactive,–
CCOP(=S)(OCC)Oc1ccc2c(C)c(Cl)c(=O)oc2c1,inactive,–
CN1COCN(Cc2cnc(Cl)s2)C1=N[N+](=O)[O-],inactive,–
COc1ccc(C(=CC(=O)N2CCOCC2)c2ccc(Cl)cc2)cc1OC,inactive,–
CC(C)[C@H](C(=O)O[C@H](C#N)c1cccc(Oc2ccccc2)c1)c1ccc(Cl)cc1,inactive,–
